Laboratory results as given in the supplement of paper PMC6555819.

What was measured:
Assay in all cases: PBM binding z-score (relative to random genomic background probes); higher = stronger binding; sequences stand for … in GC…GCGATTGACAGCGTAGAATGAAGG
[1] = tested on: RARb homodimer (NR concentration 270 nM)
Outline: (§1)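 Regression normalization was applied to scanned fluorescence from custom Agilent 4×180K protein-binding microarrays. Before scanning, arrays were incubated 1 h with ligand-free nuclear receptor dimers, and binding was detected with antibodies against each partner (one per run). Binding z-scores use the random background probes as reference.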

[2] = tested on: RARg:RXRa (NR concentration 270 nM, RXRa partner concentration 90 nM)
Outline: as §1

[3] = tested on: RARg homodimer (NR concentration 270 nM)
Outline: as §1

[4] = tested on: RXRa DBDmut IVT, anti-RXR (DBD mutation: RXRa K156A/R161A, NR concentration 90 nM)
Outline: as §1

[5] = tested on: RXRa homodimer (NR concentration 180 nM)
Outline: as §1

[6] = tested on: THRa:RXRa (NR concentration 90 nM, RXRa partner concentration 90 nM)
Outline: as §1

[7] = tested on: THRa homodimer (NR concentration 90 nM)
Outline: as §1

[8] = tested on: VDR homodimer (NR concentration 270 nM)
Outline: as §1

| Sequence | PBM binding z-score [1] | PBM binding z-score [2] | PBM binding z-score [3] | PBM binding z-score [4] | PBM binding z-score [5] | PBM binding z-score [6] | PBM binding z-score [7] | PBM binding z-score [8] |
| --- | --- | --- | --- | --- | --- | --- | --- | --- |
| GCTTGTAGATCAAGGTTAAGTAAGACTAAGCTAA | 0.397 | 0.425 | 0.177 | 0.147 | 0.706 | 2.36 | -0.276 | -0.509 |
| CGTCCAAGGTCAATGCTAGGTCAGAGAAAGCATT | 5.02 | 7.59 | 7.07 | 3.6 | 6.03 | 4.58 | 3 | 2.77 |
| CAGACTGGGGCAAGGTTACCATAACGCACAGCCA | 1.35 | 1.16 | 1.52 | -0.141 | 1.34 | 1.41 | 0.328 | 0.0721 |
| CGTCAAAGTTCAAGGTATCGTAACAGAAAGCAGC | 3.49 | 4.96 | 5.95 | 4.18 | 3.95 | 1.94 | -0.0941 | 3.17 |
| GCTAGCAGGCCATTTGGTTCACTCAATGACGGGC | -0.301 | -0.115 | -0.168 | 0.552 | -0.107 | -0.195 | -0.949 | 1.2 |
| GCTGCTAGGTCAGGTTGGTCATCTAACGGGTACG | 2.84 | 2.81 | 3.9 | 0.588 | 1.18 | 1.94 | 0.942 | 0.689 |
| CCCACTGGGCCAAAAAGGTCATTGATGCCGATAA | 4.44 | 4.8 | 4.56 | 0.161 | 5.23 | 3.02 | 0.878 | 2.74 |
| GCTAGCAGGCGATTTGGGTCACTCAATGACGGGC | 1.23 | 0.467 | 0.586 | -0.454 | 0.643 | 1.91 | 0.374 | -0.295 |
| TCTAGTTGGTCAAAGGTCACTCACTCGAAATGCG | 4.78 | 6.5 | 6 | 2.11 | 7.54 | 3.86 | 2.1 | 3.03 |
| ATCCCTAGGTAAAGATAGTTCAGTGAATGCAAAT | 1.19 | 0.428 | 0.526 | 0.103 | 0.295 | 0.844 | 0.169 | 0.524 |
| ACTATTAGTCGAGACGAGGGCAACCGATAGGTTG | 0.973 | 0.43 | 0.663 | 0.357 | 0.46 | 0.977 | 0.0699 | 0.358 |
| AGAGACAGGTGAGTGAAGGTAACTCAGCTGGACG | 0.498 | 0.327 | 0.547 | -0.787 | 0.592 | 1.75 | 0.04 | -0.14 |
| CGAACGCGGGCATGAGTTGATAGCAAATGCCGAT | -0.346 | -0.206 | 0.05 | 0.305 | -0.124 | -0.413 | -0.72 | 0.0939 |
| TCATATAGGTAAAAGGTGAAAGTCGGTGTGGTAA | 2.06 | 2.24 | 1.17 | 1.87 | 2.96 | 1.77 | 0.633 | 0.737 |
